Measured values as given in PubChem BioAssay (NCI).
Compounds without any hit were thinned out: in the full panel of roughly 83,000, 20% have a hit.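 Method: cells in 96-well plates; compound added at one concentration; 48 h incubation; percent growth measured; values under 10 scored active.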 A number with no mark means an inactive call. Calls of active or inactive are those of the source.

What was measured:
Assay in all cases: NCI-60 one-dose screen, 48 h (100 = growth as untreated, 0 = no growth, -100 = all killed)
Conditions in all cases: 10 µM unless noted
T-47D breast = tested on: T-47D breast
BT-549 breast = tested on: BT-549 breast
SW-620 colon = tested on: SW-620 colon
MCF7 breast = tested on: MCF7 breast
HCT-116 colon = tested on: HCT-116 colon
HCC-2998 colon = tested on: HCC-2998 colon
KM12 colon = tested on: KM12 colon
MDA-MB-435 melanoma = tested on: MDA-MB-435 melanoma

SMILES | growth (T-47D breast) | growth (BT-549 breast) | growth (SW-620 colon) | growth (MCF7 breast) | growth (HCT-116 colon) | growth (HCC-2998 colon) | growth (KM12 colon) | growth (MDA-MB-435 melanoma)
Oc1ccc(/C=C/c2ccc(O)cc2)cc1 | 69% | 18.7% | 65.4% | 33.1% | 47% | 96.4% | 45.5% | 
COc1ccc(C(=S)N2CCN(c3ccc(Cl)cc3)CC2)cc1 | 88.1% | 95.4% | 106% | 94% | 96% | 105% | 101% | 
CC1(C)CC2=C3C=C[C@@H]4[C@@]5(C)CCC(=O)C(C)(C)[C@@H]5CC[C@@]4(C)[C@]3(C)CC[C@@]2(C(=O)O)C[C@H]1O | 20.3% | 34.3% | 32.9% | 14.7% | 0.846% (active) | 35.4% | 27% | 
Cc1ccc(-c2nc(-c3cn(C)c4ncccc34)cs2)cc1 | -3.08% [100 µM] (active) | -42.1% [100 µM] (active) | -11.6% [100 µM] (active) | -18% [100 µM] (active) | -73.1% [100 µM] (active) |  | -55.5% [100 µM] (active) | -39.5% [100 µM] (active)
Nc1ncnc2c1N=C(c1ccc3c(c1)OCO3)CC(c1cccc(Nc3ccnc4cc(C(F)(F)F)ccc34)c1)N2 (centres undefined) | 87.5% | 112% | 69.1% | 36.6% | 70.3% | 90.6% | 50.1% | 
CCCCCCCCCCCCCCCCCCOc1ccccc1CC(=O)NCC[N+]1(C)CCCCC1 | 75.3% | 74.9% | 63.8% | 53.3% | 57.4% | 32.2% | 28.8% | 
CCOC(=O)c1cnc2c(N=Nc3ccc(OC)cc3)c(N)nn2c1N | 104% | 120% | 101% | 85.9% | 101% |  | 99.6% | 95%
C[C@H](CCCC(=O)NCC#CCN1CCN(C)CC1)[C@H]1CC[C@H]2[C@@H]3CC[C@@H]4CC(=O)CC[C@]4(C)[C@H]3CC[C@]12C | 101% | 76.8% | 98.7% | 79.7% | 68.2% | 104% | 99.8% | 
COc1ccc2c(c1)c(-c1nc(-c3c[nH]c4ncccc34)cs1)cn2CCCN1CCOCC1 | 31.7% | 52.2% | 21.2% | 13.3% | 25.3% | 65.5% | 17% | 
COc1ccc(Oc2nc(Nc3ccc(N4CCOCC4)cc3)ncc2NC(=O)Nc2cc(OC)cc(OC)c2)cc1 | 48.8% | 12.5% | 19.6% | 41.7% | -55.5% (active) | 9.48% (active) | 24% | 
Clc1c(Cl)[n+](Cc2ccc3ccccc3c2)cn1Cc1ccc2ccccc2c1 | -3.8% (active) | -69.5% (active) | 34.4% | 11.8% | 7.02% (active) | 16% | -67.6% (active) | 
Cc1ccc2nc(NC(=O)CSc3nc(-c4ccccc4)c(C#N)c4nnnn34)sc2c1 | 100% |  | 104% | 95.7% | 99.1% | 103% | 102% | 105%
CN1CCN(c2ccc3nc4c(nc3c2C(F)(F)F)C(=O)c2ncccc2C4=O)CC1 | -28.4% (active) |  | 4.71% (active) | -57% (active) | 0.984% (active) | -26.9% (active) | 13% | -91.8% (active)
CCN(CC)c1ccc(/C=N/NC(=O)Cc2ccc(Nc3ccnc(C(F)(F)F)c3)cc2)c(O)c1 | 27.6% |  | 35.6% | 20.9% | 19.6% | 26.9% | 41% | 23.9%
C=Cc1cnc(Nc2ccc(OC)cc2)nc1NCCCNC(=O)C1CCC1 | 66.8% |  | 47.5% | 53.6% | 21.5% | 78.8% | 39.1% | 70.3%
Nn1c(=O)c(=O)[nH]c2c(cnn2-c2ccccc2)c1=O | 108% |  | 110% | 99.4% | 108% | 105% | 107% | 107%
COc1ccc(/C=C/c2ccc3ccccc3n2)c(OC)c1 | 72.8% |  | 38.1% | 57% | 62.3% | 72.4% | 52.5% | -5.31% (active)
COc1cc(C(=O)c2c(-c3ccccc3)oc3c(OC)cccc23)cc(OC)c1OC | 58.2% |  | 20.1% | 10.1% | -8.11% (active) | -4.94% (active) | 3.21% (active) | -28.9% (active)
CCN1CCN(CC(=O)Nc2nc3ccc(NCc4ccc(F)cc4)cc3s2)CC1 | 86.8% |  | 92.3% | 92.1% | 70.9% | 110% | 94.5% | 
CCCCC#Cc1c(I)n(C)c(=O)[nH]c1=O | -2.85% (active) |  | -93.2% (active) | 52.3% | -41.1% (active) | -25.6% (active) | 108% | -36.8% (active)
CC(C)(C)n1cc(-c2ccnc(NCCNS(=O)(=O)c3ccc(O)cc3)c2)c(-c2cccc(O)c2)n1 | 88.4% |  | 103% | 81.5% | 82.4% | 122% | 94.7% | 101%
COC(=O)CC[C@@H]1O[C@@H](c2ccc(F)cc2)[C@@H](O)[C@H]1O | 104% |  | 101% | 96% | 89.3% |  | 99.7% | 98.4%
CC1=C(C(=O)Nc2nc(-c3ccc(Cl)cc3)cs2)[C@H](c2ccc(O)cc2)NC(=O)N1 | 70.5% |  | 102% | 101% | 95.4% | 108% |  | 101%
O=C1/C(=C\c2cccc3nccnc23)SC(=S)N1CCc1ccc(O)cc1 | 82.5% |  | 101% | 94.4% | 92% | 116% | 97.1% | 97.4%
N#CSc1c[nH]c2cccc(/C=C/C(=O)/C=C(O)/C=C/c3cccc4[nH]cc(SC#N)c34)c12 | -10.5% (active) |  | -43% (active) | -41.6% (active) | -92% (active) |  | -16.9% (active) | -83.8% (active)
C=C1CC[C@@H]2[C@](C)(COC(C)=O)[C@H](OC(C)=O)CC[C@@]2(C)[C@@H]1CC(Nc1ccc(S(=O)(=O)NC(C)=O)cc1)C1=CCOC1=O (some centres undefined) | -3.67% (active) |  | -65.6% (active) | -33.6% (active) | -63.9% (active) | -12.7% (active) | -34% (active) | -38.8% (active)
Cc1ccc(C(=O)Nc2cccc(C#Cc3cccc4[nH]nc(N)c34)c2)cc1C(F)(F)F | 46.3% |  | 65.4% | 59.8% | 25.2% | 51% | 64.3% | 
